Results taken from PubChem BioAssay AID2515 (National Center for Advancing Translational Sciences (NCATS), 2010).
Records with an inconclusive call do not appear. Active and inactive are the calls of the source. Calls follow the shape of the dose curve; as a rule, active = well fitted inhibition curve with a large enough effect; inconclusive = small, poorly fitted or top-dose-only effect; inactive = flat fitted curve, though single readings scatter.

Target: Luciferin 4-monooxygenase (Photinus pyralis) (UniProt P08659)
Sequence (P08659 whole entry, looked up, canonical isoform): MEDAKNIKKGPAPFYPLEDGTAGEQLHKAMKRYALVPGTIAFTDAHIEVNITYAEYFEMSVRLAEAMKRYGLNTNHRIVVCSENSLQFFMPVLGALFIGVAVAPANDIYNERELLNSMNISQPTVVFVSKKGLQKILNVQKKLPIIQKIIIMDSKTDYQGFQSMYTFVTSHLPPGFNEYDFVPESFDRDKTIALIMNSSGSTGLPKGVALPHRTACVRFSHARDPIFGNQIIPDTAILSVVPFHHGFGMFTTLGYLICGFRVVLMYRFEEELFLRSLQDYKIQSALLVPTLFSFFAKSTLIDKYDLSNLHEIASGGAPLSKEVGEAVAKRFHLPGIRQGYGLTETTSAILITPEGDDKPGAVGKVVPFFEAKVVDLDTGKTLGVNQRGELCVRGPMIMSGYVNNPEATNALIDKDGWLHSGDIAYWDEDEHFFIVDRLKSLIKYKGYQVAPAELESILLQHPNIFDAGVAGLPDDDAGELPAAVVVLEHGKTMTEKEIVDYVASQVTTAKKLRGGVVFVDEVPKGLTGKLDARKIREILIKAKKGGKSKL
Assay: Counterscreen Assay for Enhancers of SMN2 Splice Variant Expression: Interaction with Luciferase Reporter for Probe SAR
Settings: purified firefly luciferase, luminescence inhibition
Text: NIH Chemical Genomics Center [NCGC] NIH Molecular Libraries Probe Production centers Network [MLPCN] MLPCN Grant: R03 MH084179-01 Assay Submitter (PI): Elliot Androphy NCGC Assay Overview: Spinal muscular atrophy (SMA) is caused by insufficient levels of the survival motor neuron protein SMN. The SMN locus on chromosome 5q13 contains two inverted copies of SMN called SMN1 and SMN2 which are 99% identical at the amino acid level. SMN1 is a fully functional protein and SMN2 skips exon 7 90% of the time. Skipping of exon 7 produces non-functional protein product. 10% of the SMN2 protein includes exon 7 and is fully functional. In the SMA disease state, mutations in the SMN1 locus are the cause of the disease state. […]
NCGC Assay Protocol Summary: The primary screen utilizes a luciferase reporter gene assay, combining the promoter and splicing based cassettes in tandem with the major portion of the native SMN1 cDNA, and then transfected into HEK293 cells. […] Sequence, Parameter, Value, Description (1) Reagent, 2.5 uL, Enzyme in buffer (note A) (2) Compound, 23 nL, From stock solutions (3) Time, 5 minutes, Room temp (4) Reagent#2.5 ul, Luciferase detection reagent (note B) (5) Detector, 1 sec integrate, Luminescent read on Viewlux (note C) Sigma enzyme (1 mg) considered to be MW 61,000 diluted in 357 ul assay buffer to 50 uM stock. […]

Brc1ccc(-c2csc(N3CCCCC3)n2)cc1
Potency: 17.9 µM (active)
